This passage reports Percent Effect results from ChEMBL document CHEMBL3988442, “University of Dundee, Small-Polar-MMV Screening Library” (2021).

The structures appear in SMILES notation. Where “and” joins values, the source holds several entries; their conditions need not be identical. Equal values may be shown once. About 40 (0.06%) of roughly 67,000 compounds showed an effect of 50% or more. The sample as a whole holds a higher share of strong results than the screen did.

The experiment addresses T1, Coenzyme A biosynthesis bifunctional protein CoaBC (Mycobacterium tuberculosis (strain ATCC 25618 / H37Rv)) (UniProt P9WNZ1).
T1 sequence (whole entry): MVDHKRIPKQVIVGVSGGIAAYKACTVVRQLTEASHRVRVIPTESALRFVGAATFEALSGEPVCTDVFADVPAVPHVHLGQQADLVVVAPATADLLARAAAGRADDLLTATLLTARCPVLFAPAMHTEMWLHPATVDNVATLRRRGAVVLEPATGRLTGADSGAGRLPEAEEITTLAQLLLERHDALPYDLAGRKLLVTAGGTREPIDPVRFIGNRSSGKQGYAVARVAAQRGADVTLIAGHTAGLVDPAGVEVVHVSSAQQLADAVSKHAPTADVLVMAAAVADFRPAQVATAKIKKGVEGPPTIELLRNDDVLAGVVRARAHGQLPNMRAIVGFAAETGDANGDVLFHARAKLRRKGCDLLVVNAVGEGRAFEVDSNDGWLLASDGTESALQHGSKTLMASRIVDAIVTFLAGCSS
Briefly: Biomol Green assay for MtCoaBC inhibitor, OD650 read. The format is functional. More on the design: scale not given: in the data most compounds retested in dose-response had high values. The settings on record: 30 µM.
In the case of `CN(C)CCO[C@@H]1CC[C@H]2[C@H]1OCCN2C(=O)c1ccccc1F`, the Percent Effect was 3.95%.

Consider `c1csc(CN2CCO[C@H]3[C@H](OCCN4CCCC4)CC[C@@H]32)n1`, for which the Percent Effect was determined as 5.46%. Take `CCOC(=O)[C@]12CCCN(Cc3ccco3)C[C@H]1CN(CCN(C)C)C2`: the Percent Effect was 3.17%.

For the molecule `CN1C(Cn2cccn2)C[C@@H]2CN(Cc3ccccn3)CC[C@@H]21` (stereo partly drawn), the Percent Effect came to -8.3%.

`CCC1(CNC(=O)NC(c2nnc3n2CCC3)C(C)C)CCC1` (stereo not drawn): the Percent Effect came out at -3.55%. Consider `Cc1ccc(N2CCO[C@H]3CN(Cc4cccnc4)C[C@H]32)nn1`, for which the Percent Effect worked out at 3.85%.

As to `O=C1[C@H]2CN(C3CCOC3)C[C@H]2CN1c1ccccc1` (stereo partly drawn), the Percent Effect was 2.66%. Next, `COCCNC(=O)[C@H]1CN(Cc2sccc2C)C[C@H]2OCC[C@@H]12`: 2.59%; `O=C(c1cscn1)N1C[C@@H]2C[C@@H](c3nnc(C4CC4)o3)O[C@@H]2C1`: 0.38%. Next, `Cc1ccc(NC2(C(=O)N3CCn4cncc4C3)CCCCC2)cc1C`: 4.82%; `Cc1ccc(N2CC[C@H]3OCC[C@@]3(C(=O)N(C)C)C2)nn1`: 2.24%. Next, `Cc1nonc1C(=O)N1CC[C@@]2(O)CCN(C3CCCCC3)C[C@H]2C1`: 10.8%; `O=C(O)COc1ccc(CN2CCCC(CCc3ccccc3)C2)cc1` (stereo not drawn): 94.3% and 88.4%.

For `COCCN1CCC2(CC1)CN(CCn1cccn1)C(=O)CO2`, the Percent Effect stood at -1.25%. Next, `COc1ccc(C2CC(=O)c3c(O)cc(O)cc3O2)cc1O` (stereo not drawn): 17.8%; `CNC(=O)[C@H]1C[C@@H]2CN(S(=O)(=O)c3ccc(C)cc3)C[C@@H]2N1C`: 1.63%. Next, `Cn1cccc1C(=O)N1CC[C@H]2C[C@@H](c3ccncn3)O[C@@H]2C1`: 1.03%; `O=C1CC(c2ccc(O)cc2)c2sc(C(=O)O)c(-c3ccccc3)c2N1` (stereo not drawn): 1.28%; `O=C(NCC1CC1)[C@@H]1C[C@@H]2OCCN[C@@H]2C1`: -1.96%. Consider `Cc1cc(S(=O)(=O)Nc2cccc(I)c2)sc1C(=O)O`, for which the Percent Effect came out at 2.58%. Next, `O=C(NC1CCN(C2CC2)C1)c1cn(-c2ccc(F)cc2)nn1` (stereo not drawn): -3.95%; `CC(=O)N1C[C@H]2CNC[C@@]2(C(=O)NCCCOc2cccnc2)C1`: 3.58%; `CN(C)CCN1CCO[C@H]2CN(C(=O)c3ccsc3)C[C@H]21`: 0.976%. As to `CCC1=N[C@@]2(CC[C@@H]3CN(S(=O)(=O)CC)C[C@@H]32)C(=O)N1CC(C)C`, the Percent Effect is 2.92%. Next, `CCCc1cc(C(=O)N2C[C@H]3CC=C(C)C[C@H]3C2)ccn1`: 2.3%.

Turning to `O=C(c1ccco1)N1CC[C@@H]2[C@H]1CCC(=O)N2c1ccccc1`, the Percent Effect was determined as 3.58%. Next, `Cc1cccc(CN2C[C@@H]3OCCN(C)[C@@H]3C2)n1`: 4.44%.

Take `Cc1cnn(CC2CCCN2Cc2ncc(-c3ccccc3)o2)c1` (stereo not drawn): the Percent Effect was found to be 2.73%.
